In the library only some 1.1% were active in any assay of this set; here they are far more common.
Menin MLL FP FL – menin-MLL binding inhibition, fluorescein peptide; Fluorescence polarization, fluorescein-MLL peptide displacement from menin; FP activity change, % at 61.4 µM; 290,000 tested, under 10 active; active = well fitted curve in the direction sought with a large enough effect in the polarisation, not every such curve was filed as active; inconclusive = small, poorly fitted or top-dose-only effect, or effect the other way, or a change in a side signal; inactive = no such curve, though single readings can be large or run the other way; the % refers to the polarisation; also: % of control where 0% means no effect
KCNH2 3.1 block – blocks the human KCNH2 3.1 channel isoform; U2OS KCNH2 3.1, thallium flux FluxOr; active compounds read low; activity change, % (tested at about 1.8 µM); 340,000 tested, 0.95% active; AID 720553;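 active = maximum activity change below -70%; inconclusive = maximum activity change from -70% to -50%; inactive = maximum activity change above -50%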;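 also: thallium influx rate constant from kinetic fluorescence after stimulation buffer; % is scaled to controls: 0 for no effect and ±100 for the full control effect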
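U2OS cells transduced with KCNH2 3.1 mutant virus (1.77 x 10^8 /mL, 4 h), plated overnight at 37 C, loaded 45 min with FluxOr dye plus Red40 quencher. Thallium flux rate constant from kinetic reads after stimulation buffer, normalised to controls.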
Menin-MLL TR inh – inhibitors of human menin-MLL interaction, mutant MLL peptide. AID 1768. Potency, µM (doses to about 61.6 µM), for inactives: at the top dose FP activity change, negative = inhibition, actives largely listed as inhibitors. Menin + Texas Red MLL mutant peptide, fluorescence polarization. 270,000 tested, 0.23% active; active = well fitted inhibition curve with a large enough effect in the polarisation, with a control signal flat, not every such curve was filed as active; inconclusive = small, poorly fitted or top-dose-only effect, or effect the other way, or a change in a side signal; inactive = no such curve, though single readings can be large or run the other way; the % refers to the polarisation; also: potency is read from the fitted curve at half-maximal effect; % of control where 0% means no effect
KCNH2 WT inh – inhibitors of human wildtype KCNH2 potassium channel; Q12809; U2OS, BacMam KCNH2, thallium flux FluxOr; active compounds read low; activity change, % at 1.84 µM; 340,000 tested, 0.37% active; AID 720551;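 active = maximum activity change below -70%; inconclusive = maximum activity change between -70% and -50%; inactive = maximum activity change above -50%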; also: % is scaled to controls: 0 for no effect and ±100 for the full control effect
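U2OS cells were transduced with wild-type KCNH2 virus (2.03 x 10^8 / mL) for 4 h at room temperature, then cultured overnight at 37 C. Thallium flux was read with FluxOr dye. Rate constants were normalized to DMSO controls.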
CXXC DNA block – blocks binding of human MLL CXXC domain to DNA; Potency, µM (titrated, usually from 115 µM), for the others: at the top dose activity change, negative = inhibition, usual class: inhibitors; AID 2662; MLL-CXXC / FITC-HOXA9 DNA fluorescence polarization; 290,000 tested, 0.037% active; active = well fitted inhibition curve with a large enough effect in the polarisation, with a control signal flat, not every such curve was filed as active; inconclusive = small, poorly fitted or top-dose-only effect, or effect the other way, or a change in a side signal; inactive = no such curve, though single readings can be large or run the other way; the % refers to the polarisation; also: potency is read from the fitted curve at half-maximal effect
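Steps: dispense CXXC domain solution (7 uM) → pin compounds or unlabeled HOX-A9 DNA control → 5 min ambient → add FLSN-HOX-A9 solution (50 nM) → spin → 30 min ambient → fluorescence polarization. Tris pH 7.5/NaCl/DTT/BSA buffer.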
* = called active by the depositor; u = inconclusive; x = no result shown; ! = not active in a repeat; [ ] = remark or other dose.

SMILES	Menin MLL FP FL	KCNH2 3.1 block	Menin-MLL TR inh	KCNH2 WT inh	CXXC DNA block
CC(C)NC(=O)C1CCN(C2CCN(Cc3nc4ccccc4s3)CC2)CC1	1	-118*	0%	2	-3%
Cc1ccc(S(=O)(=O)N(C)c2ccc3ccccc3c2)cc1	1	-148*	4%	-4	0%
O=C(CSc1ncccn1)NC1CCS(=O)(=O)C1 (stereo not drawn)	x	9	x	20	1%
CN(C)CCNC(=O)/C(=C/c1ccc(-c2ccc(Cl)cc2)o1)NC(=O)c1ccccc1	2	-91*	3%	-7	21%
COc1ccc(C2CC(c3ccc(Cl)cc3)Nc3nc(NC(=O)c4ccco4)nn32)cc1 (stereo not drawn)	3	-71*	-2%	-38	-4%
Nc1nc2ccccc2n1CCOc1ccccc1Cl	4	-10	-15%	14	45%
COC(=O)[C@@]1(Cc2ccccc2)[C@H]2c3cc(C(=O)N4CCCC4)n(C)c3C[C@H]2CN1C(=O)c1ccccc1	0	x	u	x	x
OCCNCc1ccc(OCc2ccc(Cl)cc2Cl)cc1	-4	-84*	u	15	12%
COCC(=O)Nc1c(C(=O)Nc2ccc3c(c2)OCO3)oc2ccccc12	-9	4	u	-18	3%
COC(=O)c1ccc(COC(=O)CNC(=O)c2ccc(OC)cc2)cc1	x	3	x	3	x
O=C(CSc1nc(O)c(C2CCCCC2)c(=O)[nH]1)NCC1CCCO1 (stereo not drawn)	0	2	12%	-4	-8%
COC(=O)c1c(NC(=O)/C=C/C(=O)O)sc(Cc2ccccc2)c1C	6	20	8%	2	20%
Cc1ccc(C(=O)N2CCN3C(=O)c4ccccc4C23c2ccc(Cl)cc2)cc1 (stereo not drawn)	-2	-76*	0%	-14	u
CCOP(=O)(OCC)C(Nc1ccccc1)c1ccco1 (stereo not drawn)	2	-118*	-4%	-4	3%
CC1CCN(S(=O)(=O)c2ccc3c(c2)N(CC(=O)NCCN2C(C)CCCC2C)C(=O)CS3)CC1 (stereo not drawn)	x	-23	x	-76*	-7%
Cc1nn(CC(=O)OCCOc2ccc(Br)cc2)c(C)c1[N+](=O)[O-]	2	-73*	3%	-15	5%
O=C(N/N=C/c1ccc(N2CCOCC2)c([N+](=O)[O-])c1)c1ccc(F)cc1	0	-2	0%	24	5%
COC(=O)C1=C(C(=O)OC)[C@@H]2N(C)c3ccc(OC)cc3[C@@]23C[C@@H](C(=O)OC)N(S(=O)(=O)c2c(C)noc2C)C3=N1	-3[11.7 µM]	x	-19%[11.7 µM]	x	x
COC(=O)c1c(N)sc(Cc2ccccc2)c1C	1	-103*	u	1	-11%
COc1ccc2c(C)cc(=O)[nH]c2c1	3	-95*	x	-5	2%
CCOc1ccccc1NS(=O)(=O)N(C)C	2	-12	0%	-15	-9%
COc1ccc(Br)cc1C(=O)Nc1ccccc1N1CCN(C(=O)c2ccccc2)CC1	-1	17	-6%	-85*	-10%
Cc1ncc(CN2CCCC(C(=O)Nc3ccc(-c4cccc(F)c4)cc3)C2)n1C (stereo not drawn)	x	-84*	x	-17	-3%
CCCCCCOc1ccc(C(=N)N(CCCC)CCCC)c2ccccc12	-3	x	u	x	u
Cc1ccc(NC(=O)N[C@H](C(=O)O)C(C)C)c(C)c1	-1	3	x	-13	2%
SMILES	Menin MLL FP FL	KCNH2 3.1 block	Menin-MLL TR inh	KCNH2 WT inh	CXXC DNA block
COc1ccc(OC(C)C(=O)Nc2ccc(F)cc2F)cc1 (stereo not drawn)	1	-190*	-11%	-136*	16%
Fc1cccc(Cl)c1Cn1nnc(-c2ccc(N3CCOCC3)cc2)n1	9	-5	-3%	-5	-8%
Cc1ccc(-c2nc(CS(=O)(=O)CC(=O)NCCN3CCOCC3)c(C)o2)cc1	5	9	-17%	-187*	7%
CN(C)C1=NCCN1CCC1CCCC1	3	-109*	3%	9	2%
CCCn1c(=S)[nH]c2sc3c(c2c1=O)CCCC3	x	-22	x	-85*	0%
CCN1CCN(C(c2cccs2)C(C)NS(=O)(=O)c2ccccc2)CC1 (stereo not drawn)	1	8	-2%	2	-7%
Cc1ccc(C)c(N2CCN(C(=S)Nc3ccc4nc(N5CCN(C)CC5)cc(C)c4c3)CC2)c1	-6	-90*	-20%	-115*	u
CCn1c(/C=C/Nc2ccccc2)[n+](CC)c2cc(Cl)c(Cl)cc21	-9	-98*	u	-132*	15%
